{"source": "PubChem BioAssay AID449762", "about": "(Southern Research Specialized Biocontainment Screening …, 2010)", "note": "Screen size: about 330,000 compounds; about 1,900 (0.58%) were called active. Another 4% or so got no clear call; they are omitted. Not all results are given here. Potency and affinity values are given separately. Unmarked numbers belong to inactive results. No stated cut-off is given here; in the data, inconclusive means inhibition above about 70% without an active follow-up result; inactive means below that.", "data": [{"experiment": "M. tuberculosis growth inhibition, HTS (AID 449762);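 further: bacterial growth assessed after seven days of incubation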", "conditions": "M. tuberculosis H37Rv growth inhibition, 7H9 media; at 25 µM; hits give high values", "units": {"inhibition": "%"}, "values": [{"smiles": "Cc1ccc(N2CCN(/N=C/C(Cl)=C/c3ccccc3)CC2)cc1", "inhibition": 4.03}, {"smiles": "COc1ccccc1N1CCN(/N=C\\c2ccccc2)CC1", "inhibition": 4.03}, {"smiles": "O=C(Nc1ccc2c3c(cccc13)CC2)c1cccc([N+](=O)[O-])c1", "inhibition": -7.19}, {"smiles": "Cc1c(C(=O)Nc2ccc3c4c(cccc24)CC3)cccc1[N+](=O)[O-]", "inhibition": 27.6}, {"smiles": "COc1ccc(-c2cc(C)no2)cc1S(=O)(=O)N1CCN(C(=O)c2ccco2)CC1", "inhibition": -7.17}, {"smiles": "COc1ccc(CCN=C(N)C(C)c2ccccc2)cc1OC", "note": "(stereo not given)", "inhibition": -10.7}, {"smiles": "CC(C)Cc1ccc(C(C)C(=N)N)cc1", "note": "(stereo not given)", "inhibition": 6.85}, {"smiles": "CCOC(=O)c1c(-c2ccc(OC)cc2)csc1NC(=O)CSc1ccccc1", "inhibition": 3.36}, {"smiles": "CCOC(=O)c1c(-c2ccc(Cl)cc2)csc1NC(=O)CNCc1ccco1", "inhibition": 3.78}, {"smiles": "COC(=O)c1c(NC(C)=O)sc(C(=O)N2CCOCC2)c1C", "inhibition": 2.88}, {"smiles": "COC(=O)c1c(NC(=O)C(C)C)sc(C(=O)N2CCOCC2)c1C", "inhibition": -8.29}, {"smiles": "S=C(NCc1ccncc1)Nc1cc(Cl)cc(Cl)c1", "inhibition": 69.9}, {"smiles": "COC(c1ccccc1)c1nnc(CCC(=O)N(C)CCCC2CCCC2)o1", "note": "(stereo not given)", "inhibition": 3.33}, {"smiles": "O=C(CCc1nnc(CCCc2ccccc2)o1)NCCc1ccccc1", "inhibition": 3.96}, {"smiles": "O=C(CCc1nnc(CCCCc2ccccc2)o1)NCCC1CCCCO1", "note": "(stereo not given)", "inhibition": -2.58}, {"smiles": "CN(C(=O)CCc1nnc(-c2ccc(-c3ccccc3)cc2)o1)C1CCOCC1", "inhibition": -8.56}, {"smiles": "COc1ccc(C2=CSC3=NCCN23)cc1", "inhibition": 4.38}, {"smiles": "CCC(=NCc1cccnc1)c1c(O)n(Cc2ccccc2)c(=O)[nH]c1=O", "inhibition": -0.2}, {"smiles": "COc1ccc(NC(=O)Cn2c(=O)n(-c3ccccc3)c(=O)c3oc4ccccc4c32)c(OC)c1", "inhibition": -0.2}, {"smiles": "CC1(C)CC(=O)CC(=Nc2ccc(C(=O)O)cc2)C1", "inhibition": 2.32}, {"smiles": "COc1ccc(OC)c(C(c2nnnn2Cc2ccccc2)N2CCN(C)CC2)c1", "note": "(stereo not given)", "inhibition": 5.62}, {"smiles": "O=[N+]([O-])c1cc(/C=N/N2CCCCC2)ccc1Cl", "inhibition": 1.34}, {"smiles": "Cc1ccc(CN2CCN(/N=C\\c3cccc([N+](=O)[O-])c3)CC2)cc1", "inhibition": 55.9}, {"smiles": "Nc1c2c(nc3ccn(-c4ccccc4)c(=O)c13)CCCCC2", "inhibition": 3.82}, {"smiles": "Nc1c2c(nc3ccccc13)CCC2", "inhibition": -1.89}, {"smiles": "CCNC(=O)c1nc[nH]c1C(=O)NCC", "inhibition": -0.32}, {"smiles": "COc1ccc2c(c1OC)C(=O)N1c3ccccc3COC21", "note": "(stereo not given)", "inhibition": -4.65}, {"smiles": "CC1CC(C)CN(C(=O)c2cc3c(=O)n4ccccc4nc3s2)C1", "note": "(stereo not given)", "inhibition": 9.39}, {"smiles": "COc1cccc(CNS(=O)(=O)c2cccc(S(=O)(=O)N3CCOCC3)c2)c1", "inhibition": 5.34}, {"smiles": "COc1ccccc1C1CC(c2ccc(Cl)cc2Cl)Nc2nc(N)nn21", "note": "(stereo not given)", "inhibition": -6.06}, {"smiles": "O=C(COc1ccccc1)NNC(=O)c1cc2ccccc2oc1=O", "inhibition": -4.55}, {"smiles": "O=C(COc1ccc(F)cc1)NNC(=O)c1cc2ccccc2oc1=O", "inhibition": -1.43}, {"smiles": "CCOc1cc(N2CCOCC2)c(OCC)cc1NC(=O)c1ccc(OC)c(S(=O)(=O)N2CCOCC2)c1", "inhibition": -2.5}, {"smiles": "Cc1c(NS(=O)(=O)c2cccc(C(=O)NCc3ccc(Cl)cc3)c2)c(=O)n(-c2ccccc2)n1C", "inhibition": -7.86}, {"smiles": "CCOC(=O)c1csc(N)n1", "inhibition": -3.93}, {"smiles": "CCOC(=O)c1csc(-c2ccc(OC)c(OC)c2)n1", "inhibition": 6.33}, {"smiles": "O=C(Nc1cccc(Cl)c1)NC1CC2CCC(C1)N2Cc1cccs1", "note": "(stereo not given)", "inhibition": -7}, {"smiles": "CCOc1ccc(-c2c[n+]3c(n2-c2ccccc2)CCCCC3)cc1", "inhibition": -9.73}, {"smiles": "CCOc1ccc(-n2c(-c3ccccc3)c[n+]3c2CCCCC3)cc1", "inhibition": -7.91}, {"smiles": "Cc1nc(NC(=O)COC(=O)C2CC2C)c(Cl)cc1Cl", "note": "(stereo not given)", "inhibition": -3.52}, {"smiles": "Cc1ccccc1Nc1nc(N)nc(COC(=O)c2ccco2)n1", "inhibition": 10.5}, {"smiles": "Cc1ccccc1Nc1nc(N)nc(COC(=O)c2ccccc2)n1", "inhibition": -4.25}, {"smiles": "CC1CN(c2ccc([N+](=O)[O-])c(NCCOc3ccccc3)c2)CCN1", "note": "(stereo not given)", "inhibition": 22.7}, {"smiles": "CC1CN(c2ccc([N+](=O)[O-])c(NCCOc3ccccc3)c2)CC(C)N1", "note": "(stereo not given)", "inhibition": 18.3}, {"smiles": "Cc1csc2nc(O)c(C(=O)NCCC3=CCCCC3)c(=O)n12", "inhibition": 49.8}, {"smiles": "O=C(NCCC1=CCCCC1)c1c(O)nc2ccccn2c1=O", "inhibition": -7.18}, {"smiles": "Cc1csc2nc(O)c(C(=O)NCc3ccc4c(c3)OCO4)c(=O)n12", "inhibition": 28.7}, {"smiles": "O=C(NCc1ccc2c(c1)OCO2)c1c(F)c(F)c(F)c(F)c1F", "inhibition": 4.75}, {"smiles": "Cc1ccc(C)c(C(=O)n2cnnc2N)c1", "inhibition": -9.61}, {"smiles": "NC(=O)C1c2ccccc2Oc2ccccc21", "inhibition": -5.49}, {"smiles": "Cc1cc(C)nc(N2CCCC(C(=O)NC(C)C)C2)n1", "note": "(stereo not given)", "inhibition": 0.18}, {"smiles": "O=C(Nc1cc(Cl)ccc1Cl)c1ccco1", "inhibition": -6.05}, {"smiles": "O=C(NC(NC(=S)Nc1cc(Cl)ccc1Cl)C(Cl)(Cl)Cl)c1ccco1", "note": "(stereo not given)", "inhibition": 11.3}, {"smiles": "COc1ccc(NC(=O)Nc2ccc3c(c2)C(=O)N([C@H](C)CO)C[C@H](C)[C@@H](CN(C)S(=O)(=O)c2cccs2)O3)cc1", "inhibition": 2.72}, {"smiles": "C[C@H](CO)N1C[C@H](C)[C@@H](CN(C)S(=O)(=O)c2cccs2)Oc2ccc(NC(=O)Nc3ccccc3)cc2C1=O", "inhibition": -4.72}, {"smiles": "CCCc1nc2nc(C)c(NS(=O)(=O)c3ccc(Cl)cc3)c(=O)n2[nH]1", "inhibition": -4.54}, {"smiles": "CC(C)=NNc1nc2c(c(=O)n(C)c(=O)n2C)n1CCc1ccccc1", "inhibition": -14.4}, {"smiles": "Cc1ccc(/C=C/S(=O)(=O)NCC(=O)OCC(=O)Nc2ccc(C(N)=O)cc2)cc1", "inhibition": -3.63}, {"smiles": "Cc1ccc(/C=C/S(=O)(=O)NCC(=O)OCC(=O)NCc2ccccc2)cc1", "inhibition": 6.29}, {"smiles": "O=C(NC1CCSc2ccccc21)c1cc([N+](=O)[O-])ccc1N1CCOCC1", "note": "(stereo not given)", "inhibition": -4.07}]}]}
